Screening data (PubChem)
Only some compounds are listed: those with a hit (about 2.4% of all), similar ones and a draw of the others.
SENP7 block = SENP7 protease inhibition; Q9BQF6; recombinant SENP7, Z-RLRGG-aminoluciferin luminescence, 40 min; inhibition, % at 5 µM; hit rate 1.5% among 330,000;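 active = inhibition above about 50% at the single test dose, limit read from the data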;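 note: plate controls were DMSO with enzyme for no effect and no enzyme buffer wells for full effect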
Target sequence (Q9BQF6 706-1050 limits assumed): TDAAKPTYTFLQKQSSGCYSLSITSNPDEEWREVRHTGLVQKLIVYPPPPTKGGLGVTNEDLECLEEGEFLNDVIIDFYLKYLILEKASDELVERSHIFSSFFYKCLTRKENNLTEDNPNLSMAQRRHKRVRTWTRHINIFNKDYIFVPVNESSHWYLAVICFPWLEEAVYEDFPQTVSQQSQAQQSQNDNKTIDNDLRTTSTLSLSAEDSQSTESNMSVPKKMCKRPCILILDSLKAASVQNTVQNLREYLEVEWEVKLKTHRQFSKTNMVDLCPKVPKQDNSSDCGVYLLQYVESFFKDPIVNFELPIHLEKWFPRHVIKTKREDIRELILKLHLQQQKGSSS
SENP8 block-1 = SENP8 (human) protease inhibition; Q96LD8; recombinant SENP8, Nedd8 substrate fluorescence; inhibition, % at 20 µM; hit rate 0.64% among 360,000; AID 602440; in the data active = inhibition mostly above about 40%, no sharp cut-off; inactive = mostly below about 27%
SENP6 inh = inhibitors of human SENP6 protease; AID 2599; Q9GZR1; Recombinant SENP6 catalytic domain, aminoluciferin luminescence; inhibition, % at 10 µM; hit rate 1.8% among 330,000;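 active = inhibition above about 50% at the single tested dose, limit read from the data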;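 note: plate controls were DMSO wells with enzyme for no effect and DMSO wells lacking enzyme for full effect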
Platelet DG rel = modulates dense granule release in human platelets. human platelet-rich plasma, SFLLRN dense granule ATP release, luminescence. hit rate 0.22% among 300,000. inhibition, %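 (compounds screened at 7.5 µM in platelet-rich plasma)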. AID 1663;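 active = mean replicate score, as percent of positive control, at or above 50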
SENP8 block-2 = inhibitors of human SENP8 protease; Q96LD8; purified SENP8, Z-RLRGG-aminoluciferin cleavage, luminescence; inhibition, % at 10 µM; hit rate 1.2% among 330,000; AID 2540; in the data active = inhibition above about 50%
SENP8 confirm = confirmation of human SENP8 protease inhibitors; shares compounds with SENP7 block; AID 488912; inhibition, % at 12.5 µM; hit rate 40% among 6,200; Recombinant SENP8, Z-RLRGG-aminoluciferin luminescence, 60 min;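 active = mean inhibition across replicates above about 50%, limit read from the data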
SENP6 conf = human SENP6 inhibition, confirmed; shares compounds with SENP7 block; hit rate 58% among 6,200; inhibition, % at 12.5 µM; recombinant SENP6, Z-RLRGG-aminoluciferin luminescence
SENP7 conf = human SENP7 inhibition, confirmed; recombinant SENP7, Z-RLRGG-aminoluciferin luminescence, 40 min; shares compounds with SENP7 block; inhibition, % at 12.5 µM; hit rate 69% among 6,200; AID 488917
Casp3 select = caspase-3 inhibition (SENP selectivity assay). AID 488918. inhibition, % at 12.5 µM. purified caspase-3, Z-DEVD-aminoluciferin luminescence, 60 min. shares compounds with SENP7 block. hit rate 60% among 6,200;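 active = mean inhibition above about 50%, limit read from the data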;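 note: plate controls were enzyme with DMSO for no effect and wells without caspase-3 for full effect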
Target sequence (P42574 28-227 limits assumed): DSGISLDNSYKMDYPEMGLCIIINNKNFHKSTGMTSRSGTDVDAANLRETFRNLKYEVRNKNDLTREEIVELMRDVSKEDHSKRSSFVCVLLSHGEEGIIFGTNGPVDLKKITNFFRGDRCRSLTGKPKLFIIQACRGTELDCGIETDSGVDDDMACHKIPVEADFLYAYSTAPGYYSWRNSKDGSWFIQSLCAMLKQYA
SENP luc ctr = luminescence interference (SENP counter-screen); AID 488919; shares compounds with SENP7 block; Pre-incubated SENP8/Z-RLRGG-aminoluciferin, luciferase luminescence interference; inhibition, % at 12.5 µM; hit rate 39% among 6,200;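 active = mean inhibition above about 50% when retested at one dose, limit read from the data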;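 note: plate controls were DMSO wells with completed reaction for no effect and substrate without enzyme for full effect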
Starred values were filed as active, the others as inactive; / = no result given.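 Rule for the calls, unless noted: active = mean inhibition above about 50% in the one-dose retest (limit read from the data); inactive = the rest.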

SMILES	SENP7 block	SENP8 block-1	SENP6 inh	Platelet DG rel	SENP8 block-2	SENP8 confirm	SENP6 conf	SENP7 conf	Casp3 select	SENP luc ctr
COc1ccccc1Nc1nnc(SCC2CCCCO2)s1 (configuration not stated)	90*	12	91*	17	88*	91*	91*	100*	94*	91*
Cn1c(SCC(=O)Nc2nccs2)nnc1-c1ccccn1	0	0	-5	-5	1	/	/	/	/	/
COc1ccc(CCNC(=O)CCNS(=O)(=O)c2cccc3nonc23)cc1OC	80*	0	-11	-5	-1	0	7	8	2	1
CSc1cccc(NC(=O)Nc2ccc(Cl)cc2)c1	0	23	-19	-5	-1	/	/	/	/	/
CN1CCN(NC(=O)Nc2cccc(F)c2)CC1	-3	2	9	-1	9	/	/	/	/	/
C=CCc1ccc(OCc2ccc(C(=O)Nc3ccc(NC(C)=O)cc3)o2)c(OC)c1	6	10	-6	4	-11	/	/	/	/	/
Cc1ccnc(NC(=O)Nc2cccc(F)c2)n1	67*	9	28	7	44	30	31	57*	61*	12
CN(CC(=O)Nc1ccc(F)c(F)c1F)C(=O)c1ccc(-n2cncn2)cc1	5	6	7	/	9	/	/	/	/	/
COc1cc(C(=O)NCC(c2ccc(F)cc2)N2CCOCC2)ccc1OCc1ccccc1Cl (configuration not stated)	-8	-13	-17	-9	-6	/	/	/	/	/
Cc1cccnc1Nc1nc(-c2ccc(O)cc2)cs1	94*	13	93*	37	96*	96*	98*	102*	89*	97*
O=C(O)c1ccc(COc2ccc(CO)cc2Cl)cc1	6	3	24	3	32	/	/	/	/	/
CC(=O)Nc1ccc(CN2C(=O)C(C)ON=C2c2ccccc2-c2ccco2)cc1 (configuration not stated)	/	-5	/	/	/	/	/	/	/	/
O=C(Nc1nnc(Cc2ccccc2F)s1)Nc1ccccc1F	85*	0	15	0	-4	10	11	5	0	0
COc1cccc(-c2cc(C(=O)Nc3cccnc3)no2)c1	80*	3	55*	7	65*	47	78*	93*	83*	29
O=C(Nc1ccc(OCc2ccccc2)cc1)c1cccs1	84*	18	70*	3	58*	41	60*	93*	73*	0
O=C(Nc1cccc(O)c1)C(=O)Nc1ccccn1	97*	16	96*	71*	87*	93*	93*	100*	96*	82*
CC(OC(=O)c1ccccc1C(=O)N(C)c1ccccc1)C(=O)Nc1ccccc1[N+](=O)[O-] (configuration not stated)	2	10	3	7	7	/	/	/	/	/
O=C(O)c1cccc2c1-c1ccc([N+](=O)[O-])cc1C2=O	/	11	/	/	/	/	/	/	/	/
C[C@]12CC[C@@H]3c4ccc(O)cc4CC[C@H]3[C@@H]1CC[C@@H]2O	-6	5	1	-1	-1	/	/	/	/	/
CC(NC(=O)c1cc(-c2ccncc2)nc2ccc(Br)cc12)C1CCCO1 (configuration not stated)	-1	-7	-3	-22	0	/	/	/	/	/
O=C(NC(=S)Nc1ccccc1C(=O)O)c1ccc2ccccc2c1	1	-104	67*	-10	-5	14	8	7	18	21
CC(=O)Nc1ccc(OCc2ccc3c(c2)OCO3)cc1	85*	16	82*	36	68*	75*	74*	93*	88*	51*
O=C(/C=C\c1ccccc1OC(=O)c1ccccc1F)c1cc2ccccc2o1	8	11	-6	1	0	/	/	/	/	/
C=CCn1c(/N=C/c2ccc(N(C)C)cc2)nc2ccccc21	6	6	77*	1	71*	81*	78*	94*	75*	85*
Cc1ccc(/C=N/c2sc3c(c2C#N)CCCCC3)o1	0	23	97*	26	87*	94*	95*	100*	69*	77*
SMILES	SENP7 block	SENP8 block-1	SENP6 inh	Platelet DG rel	SENP8 block-2	SENP8 confirm	SENP6 conf	SENP7 conf	Casp3 select	SENP luc ctr
O=[N+]([O-])c1cccc(C=Nc2cccc3ccccc23)c1O	43	-280	88*	-4	85*	11	39	4	1	-1
NS(=O)(=O)c1ccc(N/C=C/C(=O)c2ccc(Br)cc2)cc1	3	-285	-6	5	0	/	/	/	/	/
C/C(=N\OC(=O)c1ccc(Br)cc1)c1ccccn1	97*	14	97*	12	93*	43	54*	44	46	12
O=C(NO)c1ccccc1O	2	-5	-6	-5	6	/	/	/	/	/
CC(=O)Nc1ccc(NC(=O)Nc2ccccc2)cc1	17	14	13	14	-2	/	/	/	/	/
O=c1c2ccccc2sc2ccccc12	/	-368	/	/	/	/	/	/	/	/
CC(=C/c1ccccc1)/C=N/NC(=O)c1cccs1	79*	-22	83*	5	75*	42	80*	96*	70*	34
COC(=O)[C@H](CC(C)C)NC(=O)NCc1ccc(Cl)cc1	6	0	-13	22	6	/	/	/	/	/
CCN(CC(=O)Nc1ccccc1C(F)(F)F)C(=O)C1CCC1	-3	17	-7	-3	-7	/	/	/	/	/
O=c1[nH]c2ccccc2nc1/C=C(\O)c1cccs1	4	-233	38	-1	18	/	/	/	/	/
Nc1c(C(=O)Nc2ccc3c(c2)OCCO3)nnn1Cc1cccc(Br)c1	58*	5	68*	-3	46	34	16	85*	31	66*
c1ccc2c(c1)COc1c3cc4c(cc3nn1-2)OCO4	/	10	/	/	/	/	/	/	/	/
O=C(Cc1ccc([N+](=O)[O-])cc1)N/N=C/c1ccc([N+](=O)[O-])o1	11	34	25	-14	3	/	/	/	/	/
COC/C=C/C1=CC2=CC(=O)C(C)(OC(=O)c3cnc4ccccc4n3)C(=O)C2=CN1CCN1CCOCC1 (configuration not stated)	12	27	14	10	-11	/	/	/	/	/
Cn1cccc1C(=O)Nc1ccc(N2CCOCC2)cc1	62*	16	24	/	37	59*	54*	82*	85*	33
CC(=O)Nc1ccc2c(c1)C(=O)c1ccccc1C2=O	12	18	-14	0	-9	/	/	/	/	/
O=C(NCc1ccc(F)cc1)c1cc(C2CCCCN2S(=O)(=O)c2ccccc2)on1 (configuration not stated)	/	6	/	/	/	/	/	/	/	/
